Compound activity as filed in PubChem.
An excerpt weighted towards active compounds, which were near 21% of everything screened.
RORgamma inh – blocks mouse ROR gamma transcriptional activity; AID 2551; P51450; Drosophila S2 Gal4-RORgamma UAS-luciferase reporter, 20 h; 310,000 compounds, 5.4% hits; Potency, µM (top dose mostly 53.6 µM), without a hit: at the top dose activity change, negative = inhibition, usual class: inhibitors; note: potency is the fitted concentration of half-maximal effect; nearly all actives have a fitted effect of over 60% in size
Target sequence (P51450 whole entry, looked up, the tested form may be a part): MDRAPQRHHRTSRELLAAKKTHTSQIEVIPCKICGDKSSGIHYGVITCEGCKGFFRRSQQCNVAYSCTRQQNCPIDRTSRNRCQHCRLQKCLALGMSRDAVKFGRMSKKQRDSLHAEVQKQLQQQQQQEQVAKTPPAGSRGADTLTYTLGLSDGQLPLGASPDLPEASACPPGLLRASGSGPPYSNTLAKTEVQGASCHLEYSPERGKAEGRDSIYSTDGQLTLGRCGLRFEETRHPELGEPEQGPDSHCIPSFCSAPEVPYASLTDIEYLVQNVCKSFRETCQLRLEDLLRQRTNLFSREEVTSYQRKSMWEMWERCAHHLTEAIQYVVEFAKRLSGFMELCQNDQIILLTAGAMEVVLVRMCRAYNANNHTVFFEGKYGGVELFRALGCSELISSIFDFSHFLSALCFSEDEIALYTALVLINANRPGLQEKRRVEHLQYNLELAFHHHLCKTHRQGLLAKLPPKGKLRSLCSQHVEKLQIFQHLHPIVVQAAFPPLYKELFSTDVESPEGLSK
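Read-out: Photinus luciferase luminescence; inhibitors lower reporter signal. Insect Schneider cells with Gal4-ROR gamma fusion under metallothionein promoter, UAS reporter; 700 uM final copper sulfate induction, 20 hr, ambient temperature.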
TDP1 cell noCPT – qHTS for Inhibitors of human tyrosyl-DNA phosphodiesterase 1 (TDP1): qHTS in cells in absence of CPT. DT40 Tdp1-/- hTDP1 cells, no CPT, ATP luminescence, 48 h. Potency, µM (highest dose often 46.2 µM), for inactives: top-dose activity change, negative = growth inhibition, usual class: inhibitors. 420,000 compounds, 15% hits. AID 686978, 2013; note: potency is the fitted concentration of half-maximal effect; nearly all actives have a fitted effect of over 55% in size
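Compound effects on proliferation are scored in DT40 Tdp1-/-;hTDP1 cells in the absence of CPT. ATP levels (CellTiter-Glo luminescence) are recorded after a ≥48 hr, 37 °C incubation.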
IL-1B inflam inh – blocks inflammasome-driven IL-1 beta release | activity change, % at 57.5 µM | 360,000 compounds, 4.7% hits | THP-1 LPS/ATP IL-1B secretion, AlphaLISA, 16 h; active compounds read low | AID 743279; in the data active = activity change below about -50%; inconclusive = mostly about -30% to -49%
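Secreted IL-1B measured by AlphaLISA bead assay after 16 h compound exposure of THP-1 cells; compounds (final up to 57.5 uM) added 1 h before LPS (250 ng/mL) and ATP (1.25 mM) stimulation; lower signal means less secretion.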
ELG1 repair inh – blocks ELG1-dependent DNA repair in HEK293T cells; HEK293T ELG1-luciferase reporter, luminescence, 16 h; DNA damage induced by 5-fluorouridine; Potency, µM (top dose mostly 46.1 µM), for inactives: top-dose activity change, negative = inhibition, hits mostly inhibitors; 330,000 compounds, 2.3% hits; AID 504467; note: potency is the fitted concentration of half-maximal effect; nearly all actives have a fitted effect of over 55% in size
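Cells (2,000 per well) received 5-fluorouridine plus test compound or DMSO and were incubated 16 hr at 37 °C, 5% CO2. Luciferase activity was read by luminescence 30 min after ONE-Glo addition; signal suppression marked inhibition of damage-induced ELG1 function.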
Gal4-VP16 FLuc – counter-screen for ROR gamma inhibitors: Gal4-VP16 reporter; 310,000 compounds, 3.5% hits; Drosophila S2 Gal4-VP16 UAS-luciferase, luminescence, 20 h; AID 2546; Potency, µM (titrated, usually from 53.6 µM), without a hit: at the top dose activity, negative = inhibition, most hits filed as inhibitors;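 note: Gal4-VP16 expression switched on by copper sulfate through the metallothionein promoter; potency is the fitted concentration of half-maximal effect; nearly all actives have a fitted effect of over 50% in size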
DT40 TDP1 CPT – growth inhibition of DT40 Tdp1-/-;hTDP1 cells with camptothecin (screen for TDP1 inhibitors); chicken DT40 Tdp1-/-;hTDP1 cells + 20 nM CPT, ATP luminescence, 48 h; Potency, µM (highest dose often 46.2 µM), for the others: at the top dose activity change, negative = growth inhibition, usual class: inhibitors; 420,000 compounds, 12% hits; AID 686979; note: potency is the fitted concentration of half-maximal effect; nearly all actives have a fitted effect of over 55% in size
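Chicken DT40 Tdp1-/- cells stably complemented with human TDP1 were seeded at 400 cells/well in medium containing 20 nM camptothecin, exposed to pin-transferred compounds, and grown at 37 °C for at least 48 hr. Viability was read as ATP luminescence.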
An asterisk follows results filed as active; u = inconclusive; x = not tested or not shown; [ ] = remark or other dose. Unless noted, calls come from the whole dose curve; as a rule, active = well fitted curve in the direction sought with a large enough effect; inconclusive = small, poorly fitted or top-dose-only effect, or another doubt; inactive = no such curve, though single readings can be large; an effect the other way counts as inactive or inconclusive. % is set by controls: 0 for no effect and ±100 for the full control effect.

SMILES	RORgamma inh	TDP1 cell noCPT	IL-1B inflam inh	ELG1 repair inh	Gal4-VP16 FLuc	DT40 TDP1 CPT
CC12CCC(=O)N1C(C(=O)N1CCN(c3ccccc3)CC1)CS2 (stereo unspecified)	x	-3%	1	4%	x	3%
O=C(O)c1ccccc1C(=O)N1CC=C(c2ccccc2)CC1	2%	26µM*	21	u	2%	u
CC(=O)c1ccc(OCCCC(=O)Nc2cc(S(=O)(=O)N(C)C)ccc2C)cc1	26%	-21%	10	-5%	-6%	-12%
NNC(=O)c1sc2nc(N3CCOCC3)c3c(c2c1N)CCCC3	-16%	u	-12	u	12%	-29%
COc1ccc(C)cc1NC(=O)c1ccc2c(c1)OCO2	23%	-25%	2	u	9%	-12%
CCc1cccc(C)c1NC(=O)CSc1nc2ccccc2nc1Cc1ccccc1	x	16µM*	x	x	x	u
c1ccc(-c2cccc(N3CC[C@@]4(CCCNC4)C3)c2)cc1	-23%	6.5µM*	x	x	0%	8.2µM*
CCc1cc2c(cc3c(=O)n(CC(=O)NCc4cc(Br)ccc4OC)ncn32)s1	x	u	x	x	x	-29%
CCOc1ccc(NC(=O)C(=O)N/N=C\c2ccc(CNS(=O)(=O)c3ccccc3)o2)cc1	1%[10 µM]	21µM*	80	u	-24%	u
O=C(C1CCN(S(=O)(=O)c2cccc3nsnc23)CC1)N1CCc2ccccc21	30%	u	-1	u	-3%	u
COc1cc2cc(CN(Cc3cccs3)C(=S)Nc3cccc(C)c3)c(=O)[nH]c2cc1OC	0%	x	x	7.3µM*	u	x
CCNC(=S)Nc1cc(OCC)c(NC(=O)c2ccco2)cc1OCC	16µM*	u	1	u	u	u
CCOC(=O)c1c(NC(=O)CSc2ncnc3ccccc23)sc(C(C)=O)c1C	-4%	9.2µM*	33	15µM*	-7%	8.2µM*
CCOc1ccc(NC(=O)Cc2ccc(NC(=O)N3CCCCc4ccccc43)cc2)cc1	x	5.2µM*	x	x	x	5.2µM*
Cc1ccc(Cn2ccnc2SCC(=O)Nc2ccc3c(c2)OCO3)cc1	x	-26%	x	x	x	12%
CC(=O)Oc1ccccc1C(=O)C=Cc1cccc([N+](=O)[O-])c1	x	21µM*	-101*	x	x	10µM*
COc1ccc(/C=c2\[nH]c(=O)/c(=C/c3ccc(OC)cc3)[nH]c2=O)cc1	x	-1%	x	x	x	0%
O=C(c1ccc2c(c1)OCCO2)C1CCN(C(=O)c2ccc(F)c(F)c2)CC1	u	16µM*	-14	u	-19%	u
CNc1nnc(-c2ccc(N(C)C)cc2)s1	u	-17%	-10	u	8.9µM*	-22%
Cc1ccc(N2CN(Cc3ccco3)CNC2=S)cc1	11µM*	-1%	0	-15%	u	21%
COc1cccc(NC(=O)c2sc(-n3nc(C)c(Cc4ccccc4Cl)c3C)nc2C)c1	x	u	x	x	x	-17%
Cc1cccc(C)c1NC(=O)C(c1ccc(C(F)(F)F)cc1)n1c(=O)c(-c2ccccc2)nc2ccccc21 (stereo unspecified)	x	u	46	x	x	u
Cc1ccc(C2=NS(=O)(=O)N(C)C(C(=O)Nc3ccc4c(c3)OCO4)=C2)cc1	u	u	11	u	u	u
CC(C)(C)n1nnnc1C(c1cc2ccccc2o1)N1CCN(C(=O)OCc2ccccc2)CC1 (stereo unspecified)	x	18µM*	-21	x	x	u
O=C(CCCC(=O)NN=Cc1ccccc1Cl)NN=Cc1ccccc1Cl	x	16µM*	0	x	x	16µM*
